ADAM10 inh: human ADAM10 inhibitors, primary screen, biochemical, QFRET, HTS; Disintegrin and metalloproteinase domain-containing protein 10 (Homo sapiens), O14672; recombinant ADAM10, EDANS/DABCYL FRET peptide cleavage, 3 h; inhibition, % at 7 µM; actives 0.62% (n = 370,000);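 active = inhibition above a per-campaign cutoff equal to the mean of compounds falling between control-based bounds plus 3 SD, cut at about 20% in these data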
Target sequence (O14672 214-748 limits assumed): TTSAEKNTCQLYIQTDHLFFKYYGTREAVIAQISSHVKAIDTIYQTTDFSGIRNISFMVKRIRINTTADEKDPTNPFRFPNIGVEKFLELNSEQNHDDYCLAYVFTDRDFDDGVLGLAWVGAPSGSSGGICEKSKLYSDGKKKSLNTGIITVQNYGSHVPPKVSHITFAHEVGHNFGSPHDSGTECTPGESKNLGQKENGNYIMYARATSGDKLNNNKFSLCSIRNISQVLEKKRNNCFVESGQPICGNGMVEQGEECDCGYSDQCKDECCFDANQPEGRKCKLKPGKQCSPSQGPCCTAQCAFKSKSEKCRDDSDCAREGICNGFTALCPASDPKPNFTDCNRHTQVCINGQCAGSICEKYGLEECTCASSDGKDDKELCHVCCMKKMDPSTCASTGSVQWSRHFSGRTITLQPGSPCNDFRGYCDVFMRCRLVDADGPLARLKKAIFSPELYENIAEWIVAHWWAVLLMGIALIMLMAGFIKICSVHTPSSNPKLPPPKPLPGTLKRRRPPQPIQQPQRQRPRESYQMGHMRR
ADAM17 inh: ADAM17 inhibitors, primary screen, biochemical, QFRET | recombinant ADAM17, EDANS/DABCYL FRET peptide cleavage | inhibition, % at 6.95 µM | actives 0.83% (n = 370,000);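 active = inhibition above the mean of compounds lying between control limits plus 3 SD, set per campaign, cut at about 8.5% in these data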
GC-A act: GC-A stimulated cGMP production enhancers – HEK293 GC-A cells, cGMP TR-FRET, EC30 ANP, primary screen | activation, % at 10 µM | actives 0.14% (n = 370,000) | Atrial natriuretic peptide receptor 1 (Homo sapiens), P16066 | 0% at EC30 ANP, 100% saturating ANP | AID 1671463, 2021; in the data active = activation above about 40%
NPR2 activator: human GC-B receptor activators, primary screen, HEK293 GC-B cells, cGMP TR-FRET, EC30 CNP | AID 1920062, 2024 | activation, % at 10 µM | 0% at EC30 CNP, 100% saturating CNP | Atrial natriuretic peptide receptor 2 (Homo sapiens), P20594 | actives 0.11% (n = 370,000);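 active = activation at 10 µM reaching about 35% in either raw or pattern-adjusted values, limit read from the data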
Numbers stand for hits; n = inactive. Hits are enriched below; roughly 1.3% of the tested compounds scored in any of these assays.

SMILES	ADAM10 inh	ADAM17 inh	GC-A act	NPR2 activator
CC(C)(C)n1ncc2c(=O)n(Cc3c(F)cccc3Cl)cnc21	n	n	n	40.5
O=S(=O)(c1cc(Cl)cc(Cl)c1)N1CCC2CC1c1cc(Cl)ccc12 (centres undefined)	n	n	n	n
CN1CC(=O)N2[C@H](c3ccc4c(c3)OCO4)c3[nH]c4ccccc4c3C[C@@H]2C1=O	n	n	49.5	57.5
O=C(CN1C(=O)NC(Cc2c[nH]c3ccccc23)C1=O)Nc1cccc(S(=O)(=O)N2CCCC2)c1 (centres undefined)	n	n	n	n
CC(=O)C1(C)C(=O)N(c2ccc(F)cc2)C(=O)N1c1ccc(F)cc1 (centres undefined)	n	n	n	n
CCN(CC(=O)Nc1c(F)cccc1F)C(=O)CCC(=O)c1ccc(C)cc1	n	n	n	n
O=C1CC(Sc2nnnn2-c2ccccc2)C(=O)N1c1cccc(Cl)c1 (centres undefined)	n	n	n	36.4
N#CCCn1cc(/C=C(\C#N)c2nc3ccccc3s2)c(-c2ccc(F)cc2)n1	n	n	n	62.1
N#Cc1c(C#N)c(SSc2c(C#N)c(C#N)c(N)n2-c2ccccc2)n(-c2ccccc2)c1N	n	n	n	55.3
CC(C)CCNc1nc(-c2ccco2)c2c(c1C#N)CCCC2	n	n	n	36.1
COc1ccc(Cl)cc1Cn1c(C)c(C(=O)NCc2cccc(Cl)c2)sc1=O	n	10.3	n	n
CC(CC(=O)c1ccc(F)cc1)N1CCN(c2ccccc2)CC1 (centres undefined)	n	n	63.4	n
O=C(CN1CCN(S(=O)(=O)c2ccc(F)cc2)CC1)Nc1ccnn1C1CCCC1	n	n	n	n
C[C@@H]1CN([C@@H](C)CO)C(=O)Cc2cc(NC(=O)Nc3ccc(F)cc3)ccc2O[C@@H]1CN(C)Cc1ccc(Cl)c(Cl)c1	34.3	13.0	n	n
CC(=O)Nc1ccc2oc(-c3cc(F)c(F)cc3Cl)nc2c1	n	n	57.7	n
COC(=O)[C@@]1(Sc2ccc(C)cc2)CC(=O)N[C@@H]1c1ccc(C(F)(F)F)cc1	n	n	n	n
CCOC(=O)N1CCN(C(=O)C2CCN(S(=O)(=O)c3ccc(NC(C)=O)cc3)CC2)CC1	n	n	n	n
Cc1oc2c(cc(NS(=O)(=O)c3ccc(C(C)C)cc3)c3ccccc32)c1C(=O)O	n	n	n	n
Fc1cccc(-c2c(-c3ccccc3)ncc3cc(F)ccc23)c1	n	n	n	n
CCCc1nc2ccccc2c(C(=O)OCC(=O)Nc2cccc(S(=O)(=O)N3CCOCC3)c2)c1CC	32.1	16.8	n	n
c1ccc(-c2cc3c(N4CCN(c5ncccn5)CC4)ncnc3s2)cc1	n	n	51.7	n
Cc1ccc(C2CC(c3ccc(Cl)cc3)=NNC2=O)cc1 (centres undefined)	n	n	n	n
Clc1ncnc2c1oc1ccccc12	n	n	53.2	n
COc1ccc(/C=C2/C(=O)N(c3c(F)c(F)c(F)c(F)c3F)N=C2C)cc1	n	n	46.5	n
NC(=O)CC[C@H](NC(=O)c1ccc(F)cc1)C(=O)OCC(=O)Nc1c(F)c(F)c(F)c(F)c1F	n	n	n	n
SMILES	ADAM10 inh	ADAM17 inh	GC-A act	NPR2 activator
CCN(C(=O)Cn1cc(C(=O)C(=O)N2CCOCC2)c2ccccc21)c1ccccc1	n	n	n	n
CCC(=O)c1ccc(OCC(O)CN(CCc2ccccc2)Cc2ccccc2)cc1 (centres undefined)	n	9.3	n	n
CC(=O)Nc1ccc(CNc2ncnc3ccc(-c4c(C)noc4C)cc23)cc1	n	n	n	40.6
O=P(C(=NCCO)NO)(N1CCOCC1)N1CCOCC1	n	n	n	n
Nn1c(SCC(=O)NC2CCCCC2)nnc1-c1cc(-c2ccc(Cl)cc2)n[nH]1	n	n	n	n
COc1ccccc1/C=C/C=N/Nc1cccc(C(=O)O)c1	n	n	53.6	n
CCc1ccc(C(=O)Cn2ncc(Cl)c(Cl)c2=O)cc1	n	n	59.9	n
COc1ccc(-n2nc(C#N)c(Cl)cc2=O)cc1	n	n	46.5	n
Cc1cc(-c2cccs2)c(C#N)c(=S)[nH]1	n	n	40.5	n
COc1ccc(-c2nc3cnccn3c2Nc2ccc(C)cc2)cc1	n	n	61.7	48.4

Screening data (PubChem BioAssay)
